Source: the supplement of paper PMC9446081
About 220 (0.56%) of roughly 39,000 compounds showed activity. The list comes from a sample in which actives are over-represented; it also holds similar structures and randomly drawn compounds. A number with no mark means an inactive call.

system: Escherichia coli K-12 BW25113; assay: relative growth (OD600 normalised to plate interquartile mean) (fraction); higher = less growth inhibition, active = 0.2 or less; conditions: 50 µM; LB; incubation time: overnight (16-24 h)
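Further: Wild-type cells incubated without shaking, value is the mean of two biological replicates.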

Compound	relative growth
Cc1cn([C@H]2C[C@H](N=[N+]=[N-])[C@@H](CO)O2)c(=O)[nH]c1=O	0.048 (active)
CC1c2cccc(O)c2C(=O)C2=C(O)C3(O)C(=O)C(C(N)=O)=C(O)C(N(C)C)C3C(O)C21.Cl (stereo unspecified)	0.0595 (active)
Cc1noc(C)c1NC(=O)Nc1ccc2c(c1)C(=O)N([C@@H](C)CO)C[C@@H](C)[C@H](CN(C)Cc1ccncc1)OCCCC[C@H](C)O2	0.993
CON=C(C(=O)N[C@@H]1C(=O)N2C(C(=O)O)=C(CSc3nc(=O)c(O)nn3C)CS[C@H]12)c1csc(N)n1	0.0335 (active)
OC[C@H]1O[C@H](n2nnc3ccccc32)[C@@H](O)[C@@H](O)[C@@H]1O	0.989
COc1nc(C)nc(Cl)c1NC1=NCCN1	1.03
Cc1scc2c1N(C(=O)CN1CCN(C)CC1)c1ccccc1NC2=O.Cl	0.044 (active)
O=c1[nH]c(=O)n([C@@H]2C[C@@H](O)[C@@H](CO)O2)cc1F	0.0303 (active)
CCCNC(=O)N1C[C@H](C)[C@H](OC)CN(C)C(=O)c2ccc(NS(=O)(=O)CC(F)(F)F)cc2OC[C@H]1C	0.974
O=C(C[C@H]1C[C@H]2c3cc(NS(=O)(=O)c4ccc(F)cc4)ccc3O[C@H]2[C@H](CO)O1)NC1CCCC1	0.974
OC[C@@H](O)[C@H]1O[C@H](c2ccccc2)OC[C@@H]1O	1.05
COc1ccccc1C#Cc1cnc2c(c1)C(=O)N([C@@H](C)CO)C[C@@H](C)[C@@H](CN(C)C(=O)c1ccc3c(c1)OCO3)O2	1.03
C[C@@H]1CCCCO[C@H](CN(C)Cc2ccc(C(F)(F)F)cc2)[C@H](C)CN([C@@H](C)CO)C(=O)c2cc(NS(=O)(=O)c3ccc(Cl)cc3)ccc2O1	1.03
C[C@@H]1CN([C@H](C)CO)C(=O)c2cccc(NS(C)(=O)=O)c2O[C@H]1CN(C)C(=O)NC1CCCCC1	1.01
C[C@H](CO)N1C[C@H](C)[C@@H](CN(C)Cc2ccc3c(c2)OCO3)Oc2c(NC(=O)Nc3cccc4ccccc34)cccc2C1=O	1.01
CN[C@H]1[C@@H](O[C@H]2[C@@H](O[C@H]3[C@@H](O)[C@@H](O)[C@@H](NC(=N)N)[C@@H](O)[C@@H]3NC(=N)N)O[C@@H](C)[C@@]2(O)C=O)O[C@@H](CO)[C@@H](O)[C@@H]1O.CN[C@H]1[C@@H](O[C@H]2[C@@H](O[C@H]3[C@@H](O)[C@@H](O)[C@@H](NC(=N)N)[C@@H](O)[C@@H]3NC(=N)N)O[C@@H](C)[C@@]2(O)C=O)O[C@@H](CO)[C@@H](O)[C@@H]1O.O=S(=O)(O)O.O=S(=O)(O)O.O=S(=O)(O)O	0.372
COc1ccc(S(=O)(=O)N(C)C[C@H]2OCCCC[C@@H](C)Oc3ccc(NC(=O)Nc4ccc(F)cc4)cc3C(=O)N([C@H](C)CO)C[C@@H]2C)cc1	1.07
CN(C)C1C(O)=C(C(N)=O)C(=O)C2(O)C(O)=C3C(=O)c4c(O)cccc4C(C)(O)C3CC12.Cl (stereo unspecified)	0.056 (active)
CC(=O)O	1.01

Compound	relative growth
CC(C)NC(=O)N(C)C[C@@H]1Oc2c(NS(=O)(=O)c3ccc(Cl)cc3)cccc2C(=O)N([C@@H](C)CO)C[C@@H]1C	1.09
CCN1CCN(CC(=O)Nc2ccc(-c3cccc4c(=O)cc(N5CCOCC5)oc34)c3sc4ccccc4c23)CC1	0.981
NS(=O)(=O)c1cc(-c2nn[nH]n2)c(NCc2cccs2)cc1Cl	0.965
C[C@@H]1CCCCO[C@@H](CN(C)CC2CCCCC2)[C@@H](C)CN([C@H](C)CO)C(=O)c2cc(N(C)C)ccc2O1	1
C[C@@H]1CN([C@H](C)CO)C(=O)c2cc(NS(=O)(=O)c3cccs3)ccc2O[C@H]1CN(C)Cc1ccc(Cl)c(Cl)c1	0.994
Cc1cn([C@@H]2C[C@H](O)[C@@H](CO)O2)c(=O)[nH]c1=O	0.988
C[C@H](CO)N1C[C@H](C)[C@@H](CN(C)C(=O)CN(C)C)Oc2ncc(-c3ccc(C(=O)N(C)C)cc3)cc2C1=O	0.975
O=C1CN(/N=C/c2ccc([N+](=O)[O-])o2)C(=O)N1	0.031 (active)
CC(C)NC(=O)N(C)C[C@@H]1Oc2ccc(NC(=O)CCC(F)(F)F)cc2CC(=O)N([C@H](C)CO)C[C@@H]1C	0.959
NCCONC(=O)[C@@H]1CC[C@@H]2CN1C(=O)N2OS(=O)(=O)O	0.0923 (active)
C[C@@H]1CCCCO[C@H](CN(C)C(=O)NC2CCCCC2)[C@@H](C)CN([C@H](C)CO)C(=O)c2cc(NS(=O)(=O)c3ccccc3)ccc2O1	0.983
O=C(C1CC1)N1CCN(c2ncccn2)CC1	0.991
C[C@@H]1CN([C@H](C)CO)S(=O)(=O)c2ccc(-c3cccc(C#N)c3)cc2O[C@@H]1CN(C)C(=O)c1cccnc1	1.01
Cc1ccc(S(=O)(=O)N(C)C[C@@H]2Oc3ccc(NS(=O)(=O)c4cccs4)cc3CC(=O)N([C@H](C)CO)C[C@H]2C)cc1	1
C[C@@H]1CCCCO[C@@H](CN(C)C(=O)C2CCCCC2)[C@H](C)CN([C@@H](C)CO)C(=O)c2cc(NS(=O)(=O)c3ccccc3)ccc2O1	1.02
CN[C@@H]1[C@H](O)[C@H](NC)[C@H]2O[C@@]3(O)C(=O)C[C@@H](C)O[C@H]3O[C@@H]2[C@H]1O	0.0458 (active)
CC1=C(C(=O)O)N2C(=O)[C@@H](NC(=O)[C@H](N)C3=CCC=CC3)[C@H]2SC1	1.03
O=c1[nH]cc(N2CCCCC2)c(=O)[nH]1	1
C[C@H](CCC(=O)NCCS(=O)(=O)O)[C@H]1CC[C@H]2[C@@H]3[C@H](O)C[C@@H]4C[C@H](O)CC[C@]4(C)[C@H]3C[C@H](O)[C@]12C	1.01

Compound	relative growth
C[C@H]1CCCCO[C@@H](CN(C)C(=O)NC2CCCCC2)[C@@H](C)CN([C@@H](C)CO)C(=O)c2cc(NC(=O)c3ccccc3)ccc2O1	1.03
COC(=O)C(=C1OC(=O)C(c2ccccc2)=C1O)c1ccccc1	0.951
O=C1NCCN1c1ncc([N+](=O)[O-])s1	0.0407 (active)
Fc1cccc2c(Cl)ccnc12	0.976
N[C@@H](C(=O)N[C@@H]1C(=O)N2C(C(=O)O)=C(Cl)CS[C@H]12)c1ccccc1	0.0303 (active)
CN(C)[C@@H]1C(=O)C(C(=O)NCN2CCCC2)=C(O)[C@@]2(O)C(O)=C3C(=O)c4c(O)cccc4[C@@](C)(O)[C@H]3C[C@@H]12	0.516
CCOC(=O)Cn1cc(F)c(=O)[nH]c1=O	1.06
c1ccc(-c2ccnc(-c3cc(-c4ccccc4)ccn3)c2)cc1	0.99
C[C@H]1CN([C@@H](C)CO)C(=O)Cc2cc(NC(=O)C3CCCCC3)ccc2O[C@@H]1CN(C)S(C)(=O)=O	0.992
CNC1C(OC2C(OC3C(O)C(O)C(NC(=N)N)C(O)C3NC(=N)N)OC(C)C2(O)C=O)OC(CO)C(O)C1O.O=S(=O)(O)O (stereo unspecified) [STREPTOMYCIN SULFATE [5mM; 10% aq DMSO + 5mM ethanolamine]]	1.11
CC(C)[C@@H](CC[C@@H](C)[C@H]1CC[C@H]2[C@@H]3[C@H](O)C[C@H]4C[C@@H](NCCCNCCCCNCCCN)CC[C@]4(C)[C@H]3CC[C@]12C)OS(=O)(=O)O	0.152 (active)
C[C@@H]1CCCCO[C@@H](CN(C)S(=O)(=O)c2cccs2)[C@@H](C)CN([C@H](C)CO)C(=O)c2cc(NC(=O)Nc3ccccc3)ccc2O1	1.02
C[C@H]1CN([C@@H](C)CO)C(=O)c2cc(-c3ccc(C(=O)N(C)C)cc3)cnc2O[C@H]1CN(C)C(=O)c1ccncc1	0.964
CC(=O)OCC1=C(C(=O)O)N2C(=O)[C@@H](NC(=O)CSc3ccncc3)[C@H]2SC1	1.05
CCn1cc(C(=O)O)c(=O)c2cc(F)c(N3CCNC(C)C3)c(F)c21.Cl (stereo unspecified)	0.0478 (active)
CC1(C)SC2C(NC(=O)C(C(=O)[O-])c3ccccc3)C(=O)N2C1C(=O)[O-].[Na+].[Na+] (stereo unspecified)	1.1
CC1COc2c(N3CCN(C)CC3)c(F)cc3c(=O)c(C(=O)O)cn1c23 (stereo unspecified)	0.0447 (active)
NCC1OC(OC2C(N)CC(N)C(O)C2OC2OC(CO)C(O)C2O)C(N)C(O)C1O.O=S(=O)(O)O (stereo unspecified)	0.78
